Assay results: the supplement of paper PMC12494721
Where a name gives a salt, the structure may show the parent alone.

Columns and labels:
Details in all cases: incubation time: 27 h, anaerobic, 37 °C;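 for the amine columns active = adjusted P below 0.05 in both replicates with a change the same way and a mean fold change under 0.8 or over 1.25; inactive = the rest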
[1] = test system: Clostridium sporogenes DSM 1664; experiment: growth (OD595) fold change vs plate DMSO controls (fold change (ratio)); higher = more growth
Method in brief: (§1)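 Growth is the fold change relative to the median of plate DMSO controls. Readings came from anaerobic mGAM cultures in 96-well plates grown for 27 h at 37 °C and read at 595 nm. They were blank-subtracted, corrected for compound background with 20 µM compound solutions in water, and converted to OD with a calibration factor of 5. Values are means of 2 biological replicates, and fold changes above 1.5 were set to NA.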

[2] = test system: Escherichia coli IAI1; experiment: as above
Method in brief: as §1

[3] = test system: Klebsiella aerogenes DSM 30053; experiment: as above
Method in brief: as §1

[4] = test system: Ruminococcus gnavus DSM 108212; experiment: as above
Method in brief: as §1

[5] = test system: Klebsiella aerogenes DSM 30053; experiment: fold change of Histamine concentration vs plate DMSO controls (fold change (ratio)); higher = more amine produced, active = hit call of the paper (significant change in both replicates, either direction)
Method in brief: (§2)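 In 80 µL wells, cultures of four gut bacterial strains in mGAM started at OD 0.1 before a 1:1 dilution and grew anaerobically at 37 °C for 27 h. Compounds were added to 20 µM final, except sweeteners at 50 µM final. After extraction of whole cultures with cold acetonitrile/methanol plus 0.1% formic acid and centrifugation, amines were measured by LC–triple-quadrupole MS in dynamic MRM mode against external calibration curves, with within-batch drift correction. Values give fold change over DMSO controls on the same plate, averaged across 2 biological replicates.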

[6] = test system: Clostridium sporogenes DSM 1664; experiment: fold change of Tryptamine concentration vs plate DMSO controls (fold change (ratio)); higher = more amine produced, active = hit call of the paper (significant change in both replicates, either direction)
Method in brief: as §2

[7] = test system: Ruminococcus gnavus DSM 108212; experiment: as above
Method in brief: as §2

[8] = test system: Escherichia coli IAI1; experiment: fold change of Putrescine concentration vs plate DMSO controls (fold change (ratio)); higher = more amine produced, active = hit call of the paper (significant change in both replicates, either direction)
Method in brief: as §2

[9] = test system: Klebsiella aerogenes DSM 30053; experiment: as above
Method in brief: as §2

[10] = test system: Escherichia coli IAI1; experiment: fold change of Cadaverine concentration vs plate DMSO controls (fold change (ratio)); higher = more amine produced, active = hit call of the paper (significant change in both replicates, either direction)
Method in brief: as §2

[11] = test system: Klebsiella aerogenes DSM 30053; experiment: as above
Method in brief: as §2

[12] = test system: Ruminococcus gnavus DSM 108212; experiment: fold change of 2-Phenylethylamine concentration vs plate DMSO controls (fold change (ratio)); higher = more amine produced, active = hit call of the paper (significant change in both replicates, either direction)
Method in brief: as §2

Structure (SMILES) | growth [1] | growth [2] | growth [3] | growth [4] | fold change of Histamine concentration [5] | fold change of Tryptamine concentration [6] | fold change of Tryptamine concentration [7] | fold change of Putrescine concentration [8] | fold change of Putrescine concentration [9] | fold change of Cadaverine concentration [10] | fold change of Cadaverine concentration [11] | fold change of 2-Phenylethylamine concentration [12]
CC(=O)O[C@H]1C[C@@]2(C)[C@@H](C[C@@H](O)[C@H]3[C@@]4(C)CC[C@@H](O)[C@@H](C)[C@@H]4CC[C@@]32C)/C1=C(\CCC=C(C)C)C(=O)O [Fusidic acid sodium salt] (20 µM) | 0.00767 | 1.02 | 1.09 | 0.122 | 0.846 (inactive) | 0.0208 (active) | 0.102 (active) | 0.913 (inactive) | 0.963 (inactive) | 1 (inactive) | 1.02 (inactive) | 0.106 (active)
CCNC(=O)CCC/C=C\C[C@@H]1[C@@H](/C=C/[C@@H](O)CCc2ccccc2)[C@H](O)C[C@@H]1O [Bimatoprost] (20 µM) | 1.07 | 1.06 | 1.02 | 1 | 1.05 (inactive) | 1.02 (inactive) | 0.954 (inactive) | 1.02 (inactive) | 1.03 (inactive) | 1.04 (inactive) | 0.997 (inactive) | 0.919 (inactive)
OC[C@H]1O[C@H](O[C@H]2O[C@H](CO)[C@@H](O)[C@H](O)[C@H]2O)[C@H](O)[C@@H](O)[C@@H]1O [Trehalose dihydrate] (20 µM) | 1 | 1.04 | 1.08 | 1.11 | 0.919 (inactive) | 0.967 (inactive) | 1.06 (inactive) | 1.02 (inactive) | 0.986 (inactive) | 0.988 (inactive) | 1 (inactive) | 1.09 (inactive)
C[C@@H](O)[C@H]1C(=O)N2C(C(=O)O)=C(S[C@@H]3CN[C@H](C(=O)N(C)C)C3)[C@H](C)[C@H]12 [Meropenem] (20 µM) | 0 | 0.0127 | 0.316 | 0 | 0.214 (active) | 0.0316 (active) | 0.0446 (active) | 0.278 (active) | 0.605 (active) | 0.971 (inactive) | 1.11 (inactive) | 0.0459 (active)
COc1cc(C(=O)NS(=O)(=O)c2ccccc2C)ccc1Cc1cn(C)c2ccc(NC(=O)OC3CCCC3)cc12 [Zafirlukast] (20 µM) | 0.542 | 0.946 | 0.99 | 0.355 | 1.05 (inactive) | 0.371 (active) | 0.582 (active) | 0.977 (inactive) | 1.02 (inactive) | 1.02 (inactive) | 1.01 (inactive) | 0.814 (inactive)
CN(C)c1ccc(O)c2c1C[C@H]1C[C@H]3[C@H](N(C)C)C(=O)C(C(N)=O)=C(O)[C@@]3(O)C(=O)C1=C2O [Minocycline hydrochloride] (20 µM) | 0.0113 | 0.0671 | 0.394 | 0.158 | 0.996 (inactive) | 0.0198 (active) | 0.14 (active) | 0.287 (active) | 0.866 (inactive) | 0.278 (active) | 0.681 (active) | 0.142 (active)
CN(C)CCC(c1ccccc1)c1ccccn1 (stereo not drawn) [Pheniramine maleate] (20 µM) | 1.03 | 0.982 | 0.985 | 0.784 | 1.02 (inactive) | 0.954 (inactive) | 0.877 (inactive) | 0.896 (inactive) | 1.01 (inactive) | 1.27 (active) | 0.986 (inactive) | 0.798 (inactive)
CN1CCC(=C2c3ccccc3CC(=O)c3sccc32)CC1 [Ketotifen fumarate] (20 µM) | 1 | 0.988 | 1.07 | 1 | 0.935 (inactive) | 1.02 (inactive) | 0.991 (inactive) | 0.966 (inactive) | 0.996 (inactive) | 1.01 (inactive) | 1.01 (inactive) | 0.968 (inactive)
CN(C)CCN1C(=O)c2ccccc2N(C)c2ccccc21 [Dibenzepine hydrochloride] (20 µM) | 1.02 | 0.993 | 0.972 | 0.677 | 1.06 (inactive) | 0.993 (inactive) | 1.03 (inactive) | 1.01 (inactive) | 1.01 (inactive) | 1.02 (inactive) | 0.985 (inactive) | 1.06 (inactive)
CCN(CC)C(=O)Nc1ccc(OCC(O)CNC(C)(C)C)c(C(C)=O)c1 (stereo not drawn) [Celiprolol hydrochloride] (20 µM) | 1.03 | 0.981 | 0.953 | 0.712 | 1.09 (inactive) | 0.988 (inactive) | 1.02 (inactive) | 1 (inactive) | 1.01 (inactive) | 1.02 (inactive) | 0.988 (inactive) | 1.04 (inactive)
Cc1ccc(Cl)c(Nc2ccccc2C(=O)O)c1Cl [Meclofenamic acid sodium salt monohydrate] (20 µM) | 1.01 | 0.972 | 1.16 | 1.12 | 0.916 (inactive) | 0.879 (inactive) | 0.959 (inactive) | 0.999 (inactive) | 0.977 (inactive) | 1.03 (inactive) | 1.03 (inactive) | 0.911 (inactive)
COc1ccc(C(=O)NCc2ccc(OCCN(C)C)cc2)cc1OC [Itopride] (20 µM) | 1.15 | 1.1 | 1.08 | 1.2 | 0.925 (inactive) | 1.05 (inactive) | 1.04 (inactive) | 1.09 (inactive) | 0.98 (inactive) | 0.942 (inactive) | 1.06 (inactive) | 1.04 (inactive)
O=C1CC[C@@H](C(=O)N2CSC[C@H]2C(=O)O)N1 [Pidotimod] (20 µM) | 1.31 | 0.987 | 1.02 | 1.09 | 0.983 (inactive) | 0.982 (inactive) | 1.02 (inactive) | 0.979 (inactive) | 0.992 (inactive) | 1.01 (inactive) | 0.999 (inactive) | 1.04 (inactive)
CCCCc1ncc(/C=C(\Cc2cccs2)C(=O)O)n1Cc1ccc(C(=O)O)cc1 [Eprosartan mesylate] (20 µM) | 1.06 | 1.06 | 1.16 | 0.916 | 0.882 (inactive) | 1.08 (inactive) | 0.998 (inactive) | 0.975 (inactive) | 1 (inactive) | 0.963 (inactive) | 1.03 (inactive) | 1.02 (inactive)
CN(C(=O)C(Cl)Cl)c1ccc(OC(=O)c2ccco2)cc1 [Diloxanide furoate] (20 µM) | 1.1 | 0.998 | 1.01 | 0.993 | 1 (inactive) | 0.918 (inactive) | 0.915 (inactive) | 1.02 (inactive) | 1 (inactive) | 0.973 (inactive) | 0.997 (inactive) | 0.979 (inactive)
CN(C)CCOc1ccc(/C(=C(/CCCl)c2ccccc2)c2ccccc2)cc1 [Toremifene] (20 µM) | 1.18 | 1.1 | 1.15 | 0.943 | 0.943 (inactive) | 1.02 (inactive) | 0.647 (active) | 0.998 (inactive) | 0.975 (inactive) | 0.98 (inactive) | 1.04 (inactive) | 0.871 (inactive)
COc1ccc(C2C(=O)c3ccccc3C2=O)cc1 [Anisindione] (20 µM) | 0.917 | 0.951 | 0.965 | 1.04 | 1.03 (inactive) | 0.976 (inactive) | 0.994 (inactive) | 0.953 (inactive) | 1 (inactive) | 0.994 (inactive) | 0.991 (inactive) | 0.951 (inactive)
COc1cc(N)c(Cl)cc1C(=O)NC1CCN(Cc2ccccc2)CC1 [Clebopride maleate] (20 µM) | 1.05 | 0.95 | 0.981 | 0.875 | 1 (inactive) | 1.01 (inactive) | 0.985 (inactive) | 0.926 (inactive) | 0.976 (inactive) | 0.984 (inactive) | 0.999 (inactive) | 0.985 (inactive)
CC(c1cc2ccccc2s1)N(O)C(N)=O (stereo not drawn) [Zileuton] (20 µM) | 1.11 | 0.91 | 0.978 | 1.01 | 1.06 (inactive) | 0.987 (inactive) | 1.03 (inactive) | 0.86 (inactive) | 1.01 (inactive) | 1 (inactive) | 0.98 (inactive) | 1.07 (inactive)
O=C(CCCN1CC=C(n2c(=O)[nH]c3ccccc32)CC1)c1ccc(F)cc1 [Droperidol] (20 µM) | 1.02 | 0.959 | 1.02 | 0.835 | 0.994 (inactive) | 0.988 (inactive) | 0.963 (inactive) | 0.977 (inactive) | 1.02 (inactive) | 1.03 (inactive) | 1 (inactive) | 0.956 (inactive)
S=c1[nH]cnc2nc[nH]c12 [Mercaptopurine] (20 µM) | 1.07 | 1.1 | 0.98 | 0.869 | 1.05 (inactive) | 1.01 (inactive) | 0.944 (inactive) | 1.06 (inactive) | 1 (inactive) | 0.879 (inactive) | 0.999 (inactive) | 0.959 (inactive)
COC(=O)C1=C(C)NC(C)=C(C(=O)OCC(C)C)C1c1ccccc1[N+](=O)[O-] (stereo not drawn) [Nisoldipine] (20 µM) | 0.851 | 1.13 | 1.02 | 0.871 | 0.949 (inactive) | 1.06 (inactive) | 0.899 (inactive) | 1.1 (inactive) | 1 (inactive) | 0.981 (inactive) | 1.01 (inactive) | 0.898 (inactive)
C1CCC(C(CC2CCCCN2)C2CCCCC2)CC1 (stereo not drawn) [Perhexiline maleate] (20 µM) | 1.14 | 1 | 1 | 0.952 | 0.983 (inactive) | 1.03 (inactive) | 0.771 (active) | 1.05 (inactive) | 1.01 (inactive) | 1.05 (inactive) | 1 (inactive) | 0.892 (inactive)
CC(=O)Nc1nnc(S(N)(=O)=O)s1 [Acetazolamide] (20 µM) | 1.04 | 0.95 | 1.04 | 0.746 | 1.04 (inactive) | 0.973 (inactive) | 1.02 (inactive) | 0.965 (inactive) | 1.06 (inactive) | 0.971 (inactive) | 1.11 (inactive) | 1.09 (inactive)
